Bioassay records deposited in PubChem by Broad Institute.
An excerpt weighted towards active compounds, which were near 3.1% of everything screened.
miR122 inh – miR-122 Renilla sensor signal increase in Huh7, primary screen, miR-122 inhibitor project, cell-based, single point, plate reader; Huh7 miR-122 Renilla luciferase sensor, 48 h; neutral wells = 0, positive control = 100; activation (reporter increase), % at 12.5 µM; 0.3% of 340,000 active;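 active = mean replicate activation score at least 90 and every replicate individually at or above 90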;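 also: higher luciferase means less miR-122 activity so hits act as miR-122 inhibitors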
INS-1E GSIS act – GLuc luminescence reporter in INS-1E cells, primary screen for activators of glucose-dependent secretion of insulin; AID 743287, 2014; 0.61% of 370,000 active; activation, % at 16.6 µM; INS-1E GLuc reporter insulin secretion, 2-3 h;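 active = lowest replicate activation of at least 40%, so every replicate reaches that level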
C2C12 statin – suppressors of statin myotoxicity in C2C12 myotubes, primary screen, cell-based, single point, plate reader; rescue of ATP level, % at 7.49 µM; C2C12 myotubes + simvastatin, ATP luminescence, 48 h; scaled: DMSO 0, geranylgeraniol control 100; 0.78% of 330,000 active;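 active = mean ATP rescue above about 67%, or every replicate alone reaching that limit, limit read from the data, passing the limit was not always enough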;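 also: myotubes were challenged with 10 µM simvastatin during compound exposure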
PAX8 inh HTS – inhibitors of PAX8-driven TPO luciferase reporter, primary screen, RMG-I cells, single concentration. SteadyGlo, 24 h. inhibition, % at 12.6 µM. 1.2% of 360,000 active;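 active = mean replicate inhibition at least 60% with every replicate also reaching 60%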;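 also: luciferase light reporting Pax8 driven TPO promoter activity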
Env fusion inh – inhibitors of HIV-1 Env-driven cell-cell fusion, primary screen, HeLa-JRFL effector, CEM21 target cells, luciferase; inhibition, % at 12.3 µM; 1.1% of 360,000 active; AID 651610, 2012;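 active = mean replicate inhibition score of at least 50 and every replicate individually at or above 50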
EWS-Fli block – EWS/Fli-driven NR0B1 reporter inhibitors, primary screen, A673 cells, NR0B1 luciferase, luminescence, MLPCN library. viability-normalised. 0.67% of 350,000 active. inhibition, % at 12.6 µM;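 active = mean inhibition of at least 50% after viability correction, with every replicate also passing that limit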;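 also: firefly luciferase signal divided by Alamar Blue viability fluorescence both relative to DMSO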
Each line names hits and unclear results; the compound was inactive in the other large screens; [ ] = another dose, or the depositor's remark.

COc1ccc(S(=O)(=O)N2CCCCC2)cc1NC(=O)C1CCCC1	INS-1E GSIS act 52
COc1ccccc1NS(=O)(=O)c1cc(NC(=O)c2sccc2C)ccc1N1CCCC1	miR122 inh 173 (no result: EWS-Fli block)
COc1ccc(C(C(=O)NC(C)(C)C)N(C[C@H]2CC[C@@H]([C@@H]3CC[C@H](CO)O3)O2)C(=O)c2ccccc2)cc1 (some centres not stated)	Env fusion inh 62.3 (no result: miR122 inh)
CC(C)C[C@@]12C(=O)N(c3cccc(Cl)c3)C(=O)N1[C@H](c1ccc(F)cc1)[C@@H]1C(=O)N(C3CCCCC3)C(=O)[C@@H]12	none (no result: miR122 inh)
CCc1nc2c(OCc3ccccc3C(=O)OC)cccn2c1N(C)C(=O)c1ccncc1	INS-1E GSIS act 116.6
O=C(NCc1ccco1)C1Cc2ccccc2CN1S(=O)(=O)c1ccccc1F (configuration not stated)	C2C12 statin 67 (no result: INS-1E GSIS act, EWS-Fli block)
CCCC(=O)NC(c1ccc(OC)cc1)c1ccc2cccnc2c1O (configuration not stated)	PAX8 inh HTS 77 (no result: miR122 inh, C2C12 statin)
C[C@@H]1CN([C@H](C)CO)C(=O)c2cc(NC(=O)Nc3ccc(C(F)(F)F)cc3)ccc2O[C@H]1CN(C)C(=O)Nc1ccc(C(F)(F)F)cc1	none
COc1ccc(-c2csc3ncnc(N4CCN(S(=O)(=O)c5cccc(Br)c5)CC4)c23)cc1	C2C12 statin 77.3
Cc1ccc(S(=O)(=O)Nc2ccc3c(c2)C(=O)N([C@H](C)CO)C[C@@H](C)[C@@H](CN(C)C(=O)NC2CCCCC2)OCCCC[C@H](C)O3)cc1	none (no result: C2C12 statin)
C[C@H](CO)N1C[C@H](C)[C@@H](CN(C)C(=O)Nc2ccccc2)Oc2ncc(C#CC3CCCC3)cc2C1=O	C2C12 statin 78.2
CCc1ccc(CNC(=O)C2CCCN(c3nnc(C)c4c(C)n(-c5ccccc5)nc34)C2)cc1 (configuration not stated)	PAX8 inh HTS 89
COc1ccc(NC(=O)Nc2ccc3c(c2)[C@@H]2C[C@@H](CC(=O)NCc4ccccn4)O[C@H](CO)[C@@H]2O3)cc1	none
Oc1c(C(Nc2cccc(C(F)(F)F)c2)c2cccnc2)ccc2cccnc12 (configuration not stated)	none (no result: miR122 inh, C2C12 statin, EWS-Fli block)
Cc1ccc2nc(NC(=O)CSc3nc(=O)n(CCN(C)C)c4c3CCCC4)sc2c1	INS-1E GSIS act 376
CC=Cc1ccc2n(c1=O)C[C@H]1[C@H](CO)[C@@H](C(=O)N[C@@H](C)c3ccccc3)[C@@H]2N1Cc1ccncc1 (mixture of isomers)	none (no result: Env fusion inh)
Clc1ccccc1C1=Nn2c(nnc2-c2ccncc2)SC1	Env fusion inh 92 (no result: INS-1E GSIS act, PAX8 inh HTS, EWS-Fli block)
C[C@H](CO)N1C[C@H](C)[C@H](CN(C)S(=O)(=O)c2ccccc2)Oc2ncc(-c3ccc(F)cc3)cc2C1=O	none (no result: PAX8 inh HTS)
C[C@H]1CCCCO[C@@H](CN(C)C(=O)CCC(F)(F)F)[C@@H](C)CN([C@@H](C)CO)C(=O)c2cc(NS(C)(=O)=O)ccc2O1	none
Cn1c(CNC(=O)c2ccccc2F)nnc1SCC(=O)N1CCN(c2ccccc2)CC1	none (no result: C2C12 statin)
COc1ccc(N(C(=O)/C=C/C(=O)Nc2cc(C)on2)C(C(=O)NC2CCCC2)c2ccccc2C)cc1 (configuration not stated)	PAX8 inh HTS 71 (no result: miR122 inh, C2C12 statin)
CCCC#Cc1ccc([C@@H]2[C@@H](CO)N(C(=O)C3CCCCC3)[C@H]2C#N)cc1	none (no result: miR122 inh)
Cc1ccc(S(=O)(=O)N(C)C[C@H]2OCCCC[C@@H](C)Oc3ccc(NS(=O)(=O)c4ccc(Cl)cc4)cc3C(=O)N([C@H](C)CO)C[C@@H]2C)cc1	none
C[C@@H]1CN([C@H](C)CO)C(=O)c2cccc(NC(=O)Nc3ccccc3)c2O[C@H]1CN(C)S(=O)(=O)c1ccc(F)cc1	none (no result: Env fusion inh)
C[C@@H]1CCCCO[C@H](CN(C)C(=O)Nc2ccc(C(F)(F)F)cc2)[C@@H](C)CN([C@@H](C)CO)C(=O)c2cc(NS(=O)(=O)c3ccc(Cl)cc3)ccc2O1	PAX8 inh HTS 92, Env fusion inh inconclusive (no result: C2C12 statin)
CCOC(=O)CSc1nc2ccsc2c(=O)n1C1CCN(C(=O)OCC)CC1	none (no result: C2C12 statin, PAX8 inh HTS, Env fusion inh)
Cc1ccc(-c2cnc3c(c2)C(=O)N([C@H](C)CO)C[C@@H](C)[C@H](CN(C)C(=O)c2cccc(F)c2)O3)cc1	none
CCOC(=O)N1CCN(C(=O)COc2cccc3c2CCN(CC)C3=O)CC1	none
O=C(CCc1ccccc1)c1ccc2c(c1)OCCCO2	none (no result: INS-1E GSIS act, PAX8 inh HTS, EWS-Fli block)
Cc1cccc(C)c1NC(=O)CCCSc1nnc(-c2ccc(Cl)cc2)n1-c1ccccc1	Env fusion inh 79 (no result: miR122 inh, C2C12 statin)
O=C(Nc1ccc(F)cc1)N[C@H]1CC[C@H](CCn2cc(-c3ccc(F)cc3)nn2)O[C@H]1CO	none (no result: miR122 inh)
CC(C)C[C@@]12C(=O)N(c3cccc(Br)c3)C(=O)N1[C@H](c1ccc(Cl)cc1)[C@@H]1C(=O)N(C3CCCCC3)C(=O)[C@@H]12	Env fusion inh 70 (no result: miR122 inh)
CC(C)NC(=O)N(C)C[C@@H]1Oc2cc(-c3cncnc3)ccc2S(=O)(=O)N([C@H](C)CO)C[C@@H]1C	none (no result: PAX8 inh HTS)
